Inconclusive results are not listed. A call without a number means that no potency is given here. The source made the active and inactive calls. Unless noted, calls come from the whole dose curve; as a rule, active = well fitted curve in the direction sought with a large enough effect; inconclusive = small, poorly fitted or top-dose-only effect, or another doubt; inactive = no such curve, though single readings can be large; an effect the other way counts as inactive or inconclusive.
tested on: not listed separately; test: Primary qHTS for small molecule stabilizers of the endoplasmic reticulum resident proteome: Secreted ER Calcium Modulated Protein (SERCaMP) assay (AID 1508630); settings: SH-SY5Y GLuc-SERCaMP (Gaussia luciferase released on ER calcium loss) secretion, thapsigargin, luminescence; series mostly up to 38.4 µM
Method in brief: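 The SH-SY5Y reporter protocol was run at 3 concentrations up to 38.3 uM (primary) or 11 concentrations (follow-up): 16 h compound, 100 nM thapsigargin for 4 h, then extracellular luciferase luminescence.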

Structure (SMILES)	Potency
CCN1CCCC1CNC(=O)c1cc(S(N)(=O)=O)ccc1OC (centres undefined)	inactive
CC(=O)Oc1ccccc1C(=O)Nc1ncc([N+](=O)[O-])s1	inactive
CC(=O)[C@H]1CC[C@H]2[C@@H]3CCC4=CC(=O)CC[C@]4(C)[C@H]3CC[C@]12C	inactive
Nc1nc(=S)c2[nH]cnc2[nH]1	inactive
NC(=O)c1cccc(N)c1	inactive
CN(C)c1ccc(C(=C2C=CC(=[N+](C)C)C=C2)c2ccc(N(C)C)cc2)cc1	inactive
NC(=O)c1ccc2[nH]ccc2c1	inactive
CC(C)NCC(O)c1ccc(NS(C)(=O)=O)cc1 (centres undefined)	inactive
CNC(=O)c1cc(Oc2ccc(NC(=O)Nc3ccc(Cl)c(C(F)(F)F)c3)cc2)ccn1	inactive
Nc1nc(N)c2nc(CNc3ccc(C(=O)NC(CCC(=O)O)C(=O)O)cc3)cnc2n1 (centres undefined)	inactive
CO[C@@]12[C@H](COC(N)=O)C3=C(C(=O)C(C)=C(N)C3=O)N1C[C@@H]1N[C@@H]12	inactive
CC(C)C1CCC(C(=O)N[C@H](Cc2ccccc2)C(=O)O)CC1 (some centres undefined)	inactive
CCCCS(=N)(=O)CCC(N)C(=O)O (centres undefined)	inactive
CC1CC2C3CCC4=CC(=O)C=C[C@]4(C)[C@@]3(F)[C@@H](O)C[C@]2(C)[C@@]1(O)C(=O)CO (some centres undefined)	inactive
C#CCN[C@@H]1CCc2ccccc21	inactive
CCN(CC)CC#CCOC(=O)C(O)(c1ccccc1)C1CCCCC1 (centres undefined)	inactive
CNCC[C@H](Oc1cccc2ccccc12)c1cccs1	inactive
C1CCC(C(CC2CCCCN2)C2CCCCC2)CC1 (centres undefined)	inactive
COC(=O)Nc1nc2ccc(C(=O)c3ccccc3)cc2[nH]1	inactive
CCCCOc1ccc(CC(=O)NO)cc1	inactive
O=C(O)c1ccc(-n2nc(-c3ccccc3O)nc2-c2ccccc2O)cc1	inactive
CCc1c2c(nc3ccc(OC(=O)N4CCC(N5CCCCC5)CC4)cc13)-c1cc3c(c(=O)n1C2)COC(=O)[C@]3(O)CC	inactive
NC1(c2ccc(-c3nc4ccn5c(=O)[nH]nc5c4cc3-c3ccccc3)cc2)CCC1	inactive
COc1cc2nc(N3CCCN(C)CC3)nc(NC3CCN(Cc4ccccc4)CC3)c2cc1OC	inactive
O[C@@H](CNC[C@H](O)[C@H]1CCc2cc(F)ccc2O1)[C@@H]1CCc2cc(F)ccc2O1	inactive
CC1=C(C(=O)O)N2C(=O)[C@@H](NC(=O)C(N)c3ccccc3)[C@H]2SC1 (some centres undefined)	inactive

tested on: not listed separately; test: A High-Content qHTS Against Drug Library for the Identification of Small Molecules that Inhibit DYT1 Early Onset Primary Dystonia-Associated Cell Pathology (AID 1645839; calls by dose curve); settings: HEK293 Flp-In EGFP-delE TorsinA, punctate imaging, 48 h; series mostly up to 46.1 µM
Method in brief: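 Induced EGFP-delE TorsinA cells are imaged after 48 h of compound treatment. Punctate fusion-protein distribution gives the %pathology value, while nuclei counts flag toxicity. Wild-type EGFP-hTOR1A cells define the normal pattern.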

Structure (SMILES)	Potency
Cc1noc(NS(=O)(=O)c2ccc(N)cc2)c1C	inactive
Nc1[nH]c(=O)ncc1F	inactive
O=C(O)c1cn(C2CC2)c2cc(N3CCNCC3)c(F)cc2c1=O	inactive
CCOC(=O)c1ccc(OC(=O)CCCCCN=C(N)N)cc1	inactive
CC(C)C1CCC(C(=O)N[C@H](Cc2ccccc2)C(=O)O)CC1 (some centres undefined)	inactive
C#CCN[C@@H]1CCc2ccccc21	inactive
Cc1oc(=O)oc1CN1CCN(c2cc3c(cc2F)c(=O)c(C(=O)O)c2n3C(C)S2)CC1 (centres undefined)	inactive
CNC1CCCN(c2c(F)cc3c(=O)c(C(=O)O)cn(C4CC4)c3c2OC)C1 (centres undefined)	inactive
NS(=O)(=O)c1cc2c(cc1Cl)NC(C(Cl)Cl)NS2(=O)=O (centres undefined)	inactive
O=C(O)CCn1c2c(c3ccccc31)C[C@H](NS(=O)(=O)c1ccc(F)cc1)CC2	inactive
COc1ccc2c(c1)c(CC(=O)OCC(=O)O)c(C)n2C(=O)c1ccc(Cl)cc1	inactive
NCCCC(O)(P(=O)(O)O)P(=O)(O)O	inactive
Cc1cc(NS(=O)(=O)c2ccc(N)cc2)no1	inactive

biological target: Cytochrome P450 2D6 (Homo sapiens) (UniProt P10635); test: Cytochrome P450 family 2 subfamily D member 6 (CYP2D6) small molecule antagonists: luciferase biochemical (cell-free) qHTS assay (AID 1645840; active = well fitted curve in the direction sought with a large enough effect in the repeat runs; an effect the other way counts as inactive or inconclusive; note: nearly all actives have a fitted effect of over 55% in size; note: potency is the fitted concentration of half-maximal effect); settings: P450-Glo CYP2D6 enzyme, luciferin luminescence, 1 h; series mostly up to 57.4 µM
Method in brief: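 P450-Glo CYP2D6 system: proluciferin substrate converted by enzyme to luciferin, read by luminescence proportional to activity. Enzyme-substrate mix with compound 10 min at room temperature, then NADPH regeneration 1 h before detection reagent.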

Chain of Cytochrome P450 2D6 (Homo sapiens) (P10635 whole entry, looked up): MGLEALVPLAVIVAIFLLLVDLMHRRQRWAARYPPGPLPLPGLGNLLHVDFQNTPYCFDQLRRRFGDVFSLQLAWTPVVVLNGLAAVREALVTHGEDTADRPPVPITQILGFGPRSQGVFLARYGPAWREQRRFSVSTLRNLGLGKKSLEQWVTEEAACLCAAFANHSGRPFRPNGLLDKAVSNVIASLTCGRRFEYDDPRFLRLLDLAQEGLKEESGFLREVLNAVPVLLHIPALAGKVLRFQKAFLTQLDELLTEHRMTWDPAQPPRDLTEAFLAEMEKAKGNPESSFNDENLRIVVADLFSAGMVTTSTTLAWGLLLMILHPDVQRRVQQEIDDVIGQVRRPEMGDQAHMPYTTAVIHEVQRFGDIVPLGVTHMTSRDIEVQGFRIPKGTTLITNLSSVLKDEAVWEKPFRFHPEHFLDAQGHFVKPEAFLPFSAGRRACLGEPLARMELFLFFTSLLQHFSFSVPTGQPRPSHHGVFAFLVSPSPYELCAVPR

Structure (SMILES)	Potency
CC(=O)Oc1ccccc1C(=O)Nc1ncc([N+](=O)[O-])s1	8.71 µM (active)
Cc1noc(NS(=O)(=O)c2ccc(N)cc2)c1C	inactive
CN(C)c1ccc(C(=C2C=CC(=[N+](C)C)C=C2)c2ccc(N(C)C)cc2)cc1	3.09 µM (active)
Nc1[nH]c(=O)ncc1F	inactive
CO[C@@]12[C@H](COC(N)=O)C3=C(C(=O)C(C)=C(N)C3=O)N1C[C@@H]1N[C@@H]12	12.3 µM (active)
CCOC(=O)c1ccc(OC(=O)CCCCCN=C(N)N)cc1	0.0977 µM (active)
CCN(CC)CC#CCOC(=O)C(O)(c1ccccc1)C1CCCCC1 (centres undefined)	3.01 µM (active)
Cc1oc(=O)oc1CN1CCN(c2cc3c(cc2F)c(=O)c(C(=O)O)c2n3C(C)S2)CC1 (centres undefined)	inactive
CNC1CCCN(c2c(F)cc3c(=O)c(C(=O)O)cn(C4CC4)c3c2OC)C1 (centres undefined)	inactive
NS(=O)(=O)c1cc2c(cc1Cl)NC(C(Cl)Cl)NS2(=O)=O (centres undefined)	inactive
O=C(O)CCn1c2c(c3ccccc31)C[C@H](NS(=O)(=O)c1ccc(F)cc1)CC2	inactive
C1CCC(C(CC2CCCCN2)C2CCCCC2)CC1 (centres undefined)	0.138 µM (active)
COc1ccc2c(c1)c(CC(=O)OCC(=O)O)c(C)n2C(=O)c1ccc(Cl)cc1	inactive
O=C(O)c1ccc(-n2nc(-c3ccccc3O)nc2-c2ccccc2O)cc1	inactive
CCc1c2c(nc3ccc(OC(=O)N4CCC(N5CCCCC5)CC4)cc13)-c1cc3c(c(=O)n1C2)COC(=O)[C@]3(O)CC	inactive

Reference: PubChem BioAssay (NCATS)
